Hits are enriched below; roughly 1.6% of the tested compounds scored in any of these assays.
KCNQ2 pot – potentiators of rat KCNQ2 potassium channel; Potassium voltage-gated channel subfamily KQT member 2 (Rattus norvegicus), O88943; AID 2239, 2010; CHO-K1 KCNQ2, FluxOR thallium flux fluorescence; hits give high values; actives 0.54% (n = 310,000); B-score at 10 µM;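 active = fluorescence ratio B-score at least 3 SD of library B-scores, with initial fluorescence B-score within 3 of them, cut at about 5.3 in these data; same plate scores as AID 2156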;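 also: B-score of peak minus minimum over baseline fluorescence ratio after K+ and Tl+ stimulus; positive B-score means potentiation of KCNQ2 with more thallium influx and brighter signal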
KCNQ2 block – rat KCNQ2 potassium channel inhibitors, primary screen, cell-based, CHO-K1, FluxOR thallium flux, B-score | Potassium voltage-gated channel subfamily KQT member 2 (Rattus norvegicus), O88943 | 20 min; hits give low values | B-score at 10 µM | actives 1.1% (n = 310,000) | AID 2156, 2009;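 active = fluorescence ratio B-score at most minus 3 library SDs, with starting brightness B-score within 2 library SDs, cut at about -5.5 in these data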
Numbers stand for hits; - = inactive; . = not tested or not shown.

SMILES | KCNQ2 pot | KCNQ2 block
CCOC(=O)c1ccc(N2CCCCC2)c(NS(=O)(=O)c2ccc(C)cc2)c1 | - | -7.31
Cc1ccc(C(=O)NCC(=O)OCCOc2ccccc2Cl)cc1 | . | -
Cc1nc(OCc2c(C)noc2C)c2ccccc2n1 | - | -
COc1ccc(N(CC(=O)N2CCC(C(N)=O)CC2)S(=O)(=O)c2ccccc2)cc1 | - | -
Cc1cc(C)n(CC(=O)NC2CCCCC2C)c(=O)c1C#N (stereo unspecified) | - | -
Cc1ccccc1COC[C@H](CC(C)C)N1CCN(C(=O)c2cccc(C(F)(F)F)c2)CCC1=O | - | -6.9
COC(=O)c1ccccc1NC(=O)CN1CCc2ccccc2C1 | - | -7.84
O=C(CN1CCCC(O)C1)N1c2ccccc2Sc2ccc(C(F)(F)F)cc21 (stereo unspecified) | . | -
OC[C@@H](O)[C@@H](O[C@H]1O[C@H](CO)[C@@H](O)[C@H](O)[C@H]1O)[C@H](O)[C@@H](O)CO | - | -
Cc1c(C(=O)COC(C)(C)C)[nH]c2ccccc12 | . | -
O=C(NCCCc1ccncc1)C1CCC(=O)N(CCc2cccc(F)c2)C1 (stereo unspecified) | - | -
CCn1c(SCC(=O)Nc2ccc3c(c2)OCO3)nnc1C(C)C | . | -
Cc1cc(C)c2nc(N3CCC(C(=O)NCCCN4CCCCC4)CC3)sc2c1 | - | -6.5
COc1ccccc1CCNC(=O)c1ccc(Br)s1 | - | -6.34
c1ccc(-c2nnc(-c3c[nH]c4ccccc34)nc2-c2ccccc2)cc1 | - | -6.75
COc1ccc(N(C)S(=O)(=O)c2cccc(C(=O)NC3CCCCCC3)c2)cc1 | . | -
N#CC1=C(c2ccc(-c3ccccc3)cc2)COC1=O | - | -5.7
O=C(NC(=S)N1CCc2ccccc21)c1ccccc1 | 14 | -
Cc1ccc(S(=O)(=O)Nc2ncccn2)cc1 | . | -
C=CCOC(=O)C1=C(C)N=C2SCCC(=O)N2C1c1ccc(OC(=O)c2ccco2)cc1 (stereo unspecified) | . | -
Cc1ccccc1NC(=O)c1ccc(Cn2cc([N+](=O)[O-])cn2)o1 | - | -
Cc1c(N=Cc2cccs2)c(=O)n(-c2ccccc2)n1C | . | -
Cc1nn(C)c(C)c1/C=C1/SC(=S)NC1=O | - | -
O=C(c1ccc(COc2ccc3c(c2)CCC3)o1)N1CCN(c2ccccc2)CC1 | - | -8
Cc1ccc(S(=O)(=O)Oc2ccccc2/C=N/NC(=O)c2c(Cl)cnn2C)cc1 | - | -6
SMILES | KCNQ2 pot | KCNQ2 block
CC(CCc1ccccc1)NC(=O)CN1CCc2ccccc2C1 (stereo unspecified) | - | -5.79
N=c1c2ccccc2nc2n1CCCCCCCCCCC2 | - | -
CC1=Nc2ccccc2/C1=C/c1nc(-c2ccc(C)s2)oc1O | . | -
O=C(CSc1nnc(COc2ccc(F)cc2)o1)N1CCCCC1 | - | -
O=C(O)C(Cc1c[nH]c2ccccc12)NS(=O)(=O)c1ccc(Cl)cc1 (stereo unspecified) | - | -7.3
O=C(Nc1ccccc1)C1CC2CCC1C2 (stereo unspecified) | - | -
COc1ccc(S(=O)(=O)N(CC(=O)NCc2ccncc2)Cc2ccccc2)cc1 | . | -
CC12C=CC3(O1)C(C(=O)N(c1ccccc1)C3C(=O)NC1CCCC1)C2C(N)=O (stereo unspecified) | . | -
Cc1c(OCC(=O)N[C@@H](Cc2ccccc2)C(=O)O)ccc2c1oc(=O)c1ccccc12 | . | -
CCCCCCCC[n+]1cccc2c3ccccc3ccc21 | - | -
CC(=O)Nc1ccc(NC(=O)c2nc(S(=O)(=O)Cc3ccccc3)ncc2Cl)cc1 | . | -
Cc1ncc(CN2CCCC(C(=O)Nc3ccc(-c4cccc(F)c4)cc3)C2)n1C (stereo unspecified) | - | -5.7
COc1cc(CC(=O)OCC(=O)Nc2cc([N+](=O)[O-])ccc2Cl)cc(OC)c1OC | - | -
Cc1ccc(NS(=O)(=O)c2c(C)[nH]c(C)c2C(=O)N2CCCCC2)c(Br)c1 | - | -
CCCNC(=O)c1ccccc1NC(=O)c1ccccc1N(C)S(=O)(=O)c1ccccc1 | . | -
Cc1cc(C)c(C#N)c(N2CCN(c3ccccc3)CC2)n1 | . | -
CCOc1ccc(C(C)=O)cc1CSC(=N)N | - | -
COc1ccc(CNC(=O)C2CCCN(Cc3nc(-c4cccc(C)c4)oc3C)C2)cc1 (stereo unspecified) | - | -6.4
Cc1noc(C)c1COc1ccc(C(=O)OCC(=O)NCc2ccccc2Cl)cc1 | - | -6.5
COc1ccccc1-c1cc(C(=O)N2CCc3ccccc3C2)c2ccccc2n1 | . | -
CC(C)OC(=O)CSc1nc2c(c(C3CC=CCC3)c1C#N)CCC2 (stereo unspecified) | - | -5.97
Cc1ccc(N(CC(=O)NCc2ccco2)C(=O)CCC(=O)Nc2nccs2)cc1C | - | -
CCOC(=O)c1ccc(NC(=O)N2CCN(c3cccc(OC)c3)CC2)cc1 | . | -
O=C(O)c1ccc(S(=O)(=O)N2CCCc3ccccc32)cc1 | . | -
COc1ccc(C)cc1NC(=O)C(Sc1nnc(Nc2ccccc2F)s1)c1ccccc1 (stereo unspecified) | - | -6.3
SMILES | KCNQ2 pot | KCNQ2 block
COCc1cc(CN2CCN(C)CC2)c(O)c2ncccc12 | . | -
O=C(NC(=S)Nc1nc(-c2cccc3ccccc23)cs1)c1cc2ccccc2o1 | 8.2 | -
C=CCn1c(SCc2c(C)noc2C)nc2sc3c(c2c1=O)CCCCC3 | - | -6.5
CCOC(=O)c1c(N)sc(C(O)(C(F)(F)F)C(F)(F)F)c1-c1ccccc1 | - | -7.2
Cc1cccc(N(C)S(=O)(=O)c2ccc(-c3cnc(C4CC4)o3)cc2)c1 | - | -9.9
CC(=O)c1ccc(S(=O)(=O)N2CCCCC2C(=O)O)cc1 (stereo unspecified) | - | -
CCOc1ccc(NC(=O)CN(C)Cc2cc(=O)n3c(-c4ccccc4)csc3n2)cc1OCC | . | -
COc1ccc(S(=O)(=O)N2CCC(c3cc(-c4cccc5ccccc45)n[nH]3)CC2)cc1 | . | -
Cc1ccc(NC(=S)N2CCC(N(C)CC3CCCO3)CC2)cc1 (stereo unspecified) | - | -
O=C(Cc1ccc(NC2=NC3CS(=O)(=O)CC3S2)cc1)N1CCN(c2ccc(F)cc2)CC1 (stereo unspecified) | - | -
COc1ccc2oc(C(=O)N3CCN(C(=O)c4ccco4)CC3)c(C)c2c1 | - | -
CC(Nc1c[nH]c(=O)[nH]c1=O)c1ccccc1 (stereo unspecified) | - | -
O=C(CCc1nnc(-c2ccsc2)o1)NCc1ccccc1OC(F)(F)F | - | -6.34
CCn1c(=O)c(C(=O)NCCc2ccc(Cl)cc2)c(O)c2ccccc21 | - | -
CCOC(=O)C(CCCCOc1cccc(CC)c1)C(=O)OCC | - | -5.57
CC1(C)C2CCC1(C)C(OC(=O)C[n+]1ccccc1)C2 (stereo unspecified) | . | -
CC(C)Cn1cc(C(=O)N2CCN(c3ccccn3)CC2)c2c3ccccc3n(C)c2c1=O | - | -5.7
COC(=O)C[C@H]1c2cc(C(F)(F)F)ccc2S(=O)(=O)N1Cc1ccccc1OC | . | -
Cn1c(Cc2cccs2)nnc1SCC(=O)N1CCCc2ccccc21 | . | -
COc1c(C)cc(C(=O)C2CCCN(Cc3ccc(Oc4ncccn4)cc3)C2)cc1C (stereo unspecified) | . | -
Cc1cc(=O)[nH]n(CCO)c1=O | - | -

Assay outcomes (PubChem BioAssay)
